# Results: PubChem BioAssay (Tox21)
# Inconclusive results are not listed. Where a call stands in place of a potency, no number is given. Active and inactive are the calls of the source. The call rests on the fitted dose curve; in most records, active means well fitted cell-killing curve with a large enough effect in the repeat runs; inconclusive means weak or mixed curves, or effect the other way; inactive means flat fitted curve, though single readings scatter.
# Experiment: cAMP Responsive Elements (CRE) small molecule agonists, cell-based qHTS assay: qHTS cell viability counter screen (AID 2060914); further: nearly all actives have a fitted effect of over 50% in size
# Settings: CRE-bla HEK293T viability, CellTiter-Glo luminescence, 5 h; series mostly up to 92.4 µM
# Summary of the method: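 Cytotoxicity was measured as ATP luminescence (CellTiter-Glo, 30 min at room temperature) in the same wells as the CRE-bla FRET read-out. HEK293T CRE-bla cells had 3 h compound exposure at 37C/5% CO2.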
SMILES,Potency,"activity change, negative = cytotoxicity"
CCOC(=O)c1ccc(N(C)C)cc1,inactive,–
CCCC(C)C(=O)OCC (stereo not given),inactive,–
CC(C)(c1ccccc1)c1ccc(Nc2ccc(C(C)(C)c3ccccc3)cc2)cc1,inactive,–
CC1(C)O[C@@H]2C[C@H]3[C@@H]4C[C@H](F)C5=CC(=O)CC[C@]5(C)[C@H]4[C@@H](O)C[C@]3(C)[C@]2(C(=O)CO)O1,inactive,–
C[C@@H]1CC[C@@]2(OC1)O[C@H]1C[C@H]3[C@@H]4CC[C@H]5C[C@@H](O)CC[C@]5(C)[C@H]4CC(=O)[C@]3(C)[C@H]1[C@@H]2C,–,-1.47% [at 8.39 µM] (inactive)
O=c1[nH]c2ccc(S(=O)CCN3CCC(Cc4ccc(F)cc4)CC3)cc2o1 (stereo not given),inactive,–
CN(C)CCCCCCN(C)C,inactive,–
O=C(CCCN1CCN(c2ccccn2)CC1)c1ccc(F)cc1,inactive,–
CCCCNc1ccc(NCCCC)c2c1C(=O)c1ccccc1C2=O,–,-7.45% [at 18.9 µM] (inactive)
COc1cc2c(cc1OC)[C@@H]1CC(=O)[C@@H](CC(C)C)CN1CC2,inactive,–
CC1(C)S[C@@H]2[C@H](NC(=O)Cc3ccccc3)C(=O)N2[C@H]1C(=O)O (tested in a mixture with another compound),inactive,–
Cc1cc(C(C)(C)C)c(O)c(C)c1Cn1c(=O)n(Cc2c(C)cc(C(C)(C)C)c(O)c2C)c(=O)n(Cc2c(C)cc(C(C)(C)C)c(O)c2C)c1=O,inactive,–
CCCCN1C=CN(C)C1,–,2.49% [at 18.9 µM] (inactive)
Cn1c(=O)c2[nH]cnc2n(C)c1=O,inactive,–
CCC(=O)c1cccc(Cl)c1,inactive,–
CC1=C(O)C(=O)OC1C (stereo not given),inactive,–
CC(C)CC(C)O (stereo not given),inactive,–
O=C1NCCN1CCO,inactive,–
C=CCCC,inactive,–
CCc1cccc2c(CCO)c[nH]c12,inactive,–

SMILES,Potency,"activity change, negative = cytotoxicity"
CC(=O)CC(c1ccc([N+](=O)[O-])cc1)c1c(O)c2ccccc2oc1=O (stereo not given),inactive,–
Clc1ccc(Cl)c(Cl)c1Cl,inactive,–
NNC(=O)OCc1ccccc1,inactive,–
C=C(C)C(=O)OC1CC(C)CC(C)(C)C1 (stereo not given),inactive,–
Cc1cccc2sc(N)nc12,inactive,–
CN1[C@@H]2CC[C@H]1CC(OC(=O)C(O)c1ccccc1)C2 (stereo not given in full),inactive,–
O=C(O)CNC(=O)c1ccccc1I,inactive,–
O=c1c(-c2ccc(O)cc2)coc2cc(O)cc(O)c12,inactive,–
NC(=O)c1ccc(N)cc1,inactive,–
Clc1sc(Cl)c(Cl)c1Cl,inactive,–
CCCCOC(=O)c1ccc(O)cc1,inactive,–
CCCCCC1CCC(=O)O1 (stereo not given),inactive,–
Cc1cc(C)c(S(=O)(=O)O)cc1N=Nc1cc(S(=O)(=O)O)c2ccccc2c1O,inactive,–
CCc1ccc2c(c1)C(=O)c1ccccc1C2=O,inactive,–
NC(=O)c1ccccc1Cl,inactive,–
O=C(c1ccc(O)cc1)c1ccc(Cl)cc1,inactive,–
CCOC(=O)OC(C)OC1=C(C(=O)Nc2ccccn2)N(C)S(=O)(=O)c2ccccc21 (stereo not given),inactive,–
CS(=O)(=O)c1ccc([C@@H](O)[C@@H](CF)NC(=O)C(Cl)Cl)cc1,inactive,–
CCCCCCCCCCOC(=O)c1ccccc1C(=O)OCCCCCCCC,inactive,–
CC1(C)OC(=O)NC1=O,inactive,–
